According to PubChem BioAssay (Tox21):
Records with an inconclusive call do not appear. The source made the active and inactive calls. Unless noted, calls come from the whole dose curve; as a rule, active = well fitted curve in the direction sought with a large enough effect in the repeat runs; inconclusive = weak or mixed curves; inactive = no such curve, though single readings can be large; an effect the other way counts as inactive or inconclusive.

Experiments:
[1] = qHTS assay to identify small molecule antagonists of the estrogen related receptor (ERR) signaling pathway from Tox21 library - cell viability counter screen (AID 1224834); note: nearly all actives have a fitted effect of over 30% in size
Procedure, shortened: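 Cytotoxicity of test substances is gauged in the same ERR cells used for the antagonist screen, after 17.5 h of compound treatment at 37 C, by CellTiter-Fluor fluorescence measured after 30 min.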

[2] = target: Luciferin 4-monooxygenase (Photinus pyralis) (UniProt P08659); experiment: qHTS assay to identify small molecule inhibitors of firefly luciferase (AID 1224835); note: nearly all actives have a fitted effect of over 25% in size; note: potency is the fitted concentration of half-maximal effect; for activity change, negative = inhibition: series mostly up to about 120 µM
Procedure, shortened: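 Inhibition of purified Photinus luciferase is measured by luminescence. Substrate levels (D-luciferin, ATP) sit at their KM values. Each compound is tested in a concentration series.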

[3] = qHTS assay to identify small molecule agonists of the constitutive androstane receptor (CAR) signaling pathway - cell viability counter screen (AID 1224836); note: series mostly up to about 92 µM; nearly all actives have a fitted effect of over 45% in size
Procedure, shortened: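 HepG2 cells stably carrying hCAR and a CYP2B6-2.2kb reporter were plated 4 h, then given compounds at 15 concentrations plus PK11195 (final 0.75 uM). After 23 h at 37 C, viability was read by CellTiter-Fluor fluorescence.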

[4] = qHTS assay to identify small molecule antagonists of the constitutive androstane receptor (CAR) signaling pathway - cell viability counter screen (AID 1224837); note: series mostly up to about 92 µM; nearly all actives have a fitted effect of over 45% in size
Procedure, shortened: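 Multiplexed cytotoxicity read-out for the CAR antagonist screen: double-stable HepG2-CYP2B6-hCAR cells co-treated with 50 nM CITCO (final) and compound over 15 concentrations, incubated 23 hr, then assessed by CellTiter-Fluor fluorescence.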

[5] = target: Nuclear receptor subfamily 1 group I member 3 (Homo sapiens) (UniProt Q14994); experiment: qHTS assay to identify small molecule antagonists of the constitutive androstane receptor (CAR) signaling pathway (AID 1224838); note: nearly all actives have a fitted effect of over 40% in size
Procedure, shortened: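 Compounds were titrated across 15 concentrations onto HepG2 cells double-stably expressing hCAR and a CYP2B6-2.2kb reporter, together with 50 nM CITCO (final). After 24 h at 37 C, luciferase activity was measured by luminescence.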

[6] = target: Nuclear receptor subfamily 1 group I member 3 (Homo sapiens) (UniProt Q14994); experiment: qHTS assay to identify small molecule agonists of the constitutive androstane receptor (CAR) signaling pathway (AID 1224839);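 note: HepG2 cells stably carrying human CAR and a CYP2B6 luciferase reporter; series mostly up to about 92 µM; nearly all actives have a fitted effect of over 15% in size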
Procedure, shortened: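 HepG2 cells stably expressing hCAR and a CYP2B6-2.2kb luciferase reporter were treated with compounds at 15 concentrations plus 0.75 uM PK11195 (final) for 24 h at 37 C; luminescence was read after ONE-Glo addition.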

[7] = qHTS assay to identify small molecule antagonists of the estrogen related receptor signaling pathway with the pleiotropic PPARgamma coactivator (PGC) from Tox21 10K library - cell viability counter screen (AID 1224840; active = well fitted cell-killing curve with a large enough effect in the repeat runs, not every such curve was filed as active; note: nearly all actives have a fitted effect of over 40% in size)
Procedure, shortened: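 Step one, plate 2,000 PGC/ERR cells per well; step two, incubate 6 h at 37 C/5% CO2; step three, pin-transfer compounds; step four, incubate 17.5 h; step five, add CellTiter-Fluor and read fluorescence after 30 min.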

[8] = target: Thyrotropin receptor (Homo sapiens) (UniProt P16473); experiment: qHTS assay to identify small molecule agonists of the thyroid stimulating hormone receptor (TSHR) signaling pathway (AID 1224843; calls by dose curve; note: nearly all actives have a fitted effect of over 45% in size)
Procedure, shortened: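 HEK293 cells stably bearing the thyrotropin receptor were plated at 800 cells/well and challenged with compound (30 min, RT). Accumulated cAMP was quantified via cAMP-d2 competing for cryptate-tagged antibody.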

[9] = qHTS assay to identify small molecule agonists of the hypoxia (HIF-1) signaling pathway - cell viability counter screen (AID 1224844; calls by dose curve; note: nearly all actives have a fitted effect of over 50% in size)
Procedure, shortened: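 Tox21 10K compounds were added to HRE-bla ME-180 cells (0.5% dialyzed FBS) and incubated 17 hrs at 37C; ATP-based CellTiter-Glo luminescence then reported cell viability in the same wells.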

[10] = qHTS assay to identify small molecule agonists of H2AX (AID 1224845; active = well fitted activation curve with a large enough effect in the signal ratio in the repeat runs, not every such curve was filed as active; the % refers to the signal ratio)
Procedure, shortened: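 Phospho-H2AX Ser139 measured by HTRF (ex 320 nm; em 665 and 620 nm) after 24 hr antibody incubation. Compounds, 15 concentrations, 0.76% DMSO, were applied to CHO-K1 cells for 3hr at 37C before lysis.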

[11] = qHTS assay to identify small molecule agonists of H2AX - cell viability counter screen (AID 1224847; calls by dose curve; note: top concentration of the series differs between compounds; nearly all actives have a fitted effect of over 30% in size)
Procedure, shortened: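 Wild-type CHO-K1 cells (10% FBS medium) were plated overnight at 37C, exposed to compounds at 15 concentrations for 3 hr at 37C (0.76% DMSO final), and viability was read as CellTiter-Glo luminescence after 30 min at room temperature.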

[12] = qHTS RealTime-Glo MT Cell Viability Assay in HepG2 cells - 24 hour (AID 1224867); note: nearly all actives have a fitted effect of over 50% in size
Procedure, shortened: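 Cell number in HepG2 cultures estimated from NanoLuc luminescence generated by metabolic reduction of a prosubstrate by living cells. The homogeneous, nonlytic format allowed repeated reads at 0, 8, 16, 24, 32 and 40 h of compound exposure.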

[13] = qHTS RealTime-Glo MT Cell Viability Assay in HEK293 cells - 32 hour (AID 1224868); note: top concentration of the series differs between compounds; nearly all actives have a fitted effect of over 50% in size
Procedure, shortened: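 Homogeneous bioluminescent viability format in HEK293 cells (600 cells/well). Following 5 h at 37 C/5% CO2, 23 nL compound was pintooled; the signal was measured repeatedly during 40 h incubation.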

[14] = A CellTox Green Cytotoxicity Assay to monitor cytotoxicity in HEK293 cells - 0 hour (AID 1224869); note: nearly all actives have a fitted effect of over 50% in size
Procedure, shortened: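 Cytotoxicity was tracked continuously in HEK293 cells by a DNA-binding dye excluded from viable cells. Compounds were transferred in DMSO 5 h after seeding; fluorescence was recorded at intervals up to 40 h.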

[15] = qHTS RealTime-Glo MT Cell Viability Assay in HepG2 cells - 40 hour (AID 1224870); note: nearly all actives have a fitted effect of over 50% in size
Procedure, shortened: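 Real-time viability: cells seeded at 600 per well together with NanoLuc and cell-permeant prosubstrate, compounds added after 5 h incubation. Luminescence tracked at 0, 8, 16, 24, 32 and 40 h of exposure.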

[16] = qHTS assay to identify small molecule antagonists of the estrogen related receptor signaling pathway with the pleiotropic PPARgamma coactivator (PGC) from Tox21 10K library (AID 1224841; call rule not given here)
Procedure, shortened: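 Antagonism in this quantitative HTS is taken from loss of luciferase signal in PGC/ERR cells. Cells (2,000/well) are treated with compounds in DMSO after a 6 h settling period and read by One-Glo luminescence after 18 h.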

[17] = qHTS assay to identify small molecule agonists of the estrogen related receptor signaling pathway with the pleiotropic PPARgamma coactivator (PGC) from Tox21 10K library (AID 1224842); note: nearly all actives have a fitted effect of over 15% in size
Procedure, shortened: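 Luminescence from One-Glo (30 min, room temperature) measured after PGC/ERR cells had 18 h at 37 C with pinned compound (23 nL in DMSO). Cells had been seeded at 2,000 per well and pre-incubated 6 h.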

[18] = qHTS assay to identify small molecule antagonists of the estrogen related receptor (ERR) signaling pathway from Tox21 library (AID 1224848); note: nearly all actives have a fitted effect of over 50% in size
Procedure, shortened: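 Reading was by luminescence 30 min after ONE-Glo addition. Before that, ERR cells at 2,000 per well had rested 6 h at 37 C/5% CO2 and then received pin-tooled compounds in DMSO for 18 h at 37 C.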

[19] = qHTS assay to identify small molecule agonists of the estrogen related receptor (ERR) signaling pathway from Tox21 library (AID 1224849; calls by dose curve; note: nearly all actives have a fitted effect of over 15% in size)
Procedure, shortened: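 Agonist signal is luciferase luminescence from an ERR reporter cell line treated 18 h at 37 C with DMSO-dissolved compounds, read 30 min after ONE-Glo addition at room temperature.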

[20] = qHTS assay to identify small molecule agonists of the hypoxia (HIF-1) signaling pathway (AID 1224846; active = well fitted activation curve with a large enough effect in the signal ratio in the repeat runs, not every such curve was filed as active; the % refers to the signal ratio)
Procedure, shortened: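 Steps: seed ME-180 HRE-bla cells (2,000/well, 0.5% dialyzed FBS); incubate 5 hrs at 37C; pin-transfer compounds or DMSO; incubate 17 hrs; add LiveBLAzer B/G substrate CCF4-AM; measure reporter activation by FRET.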
% is set by controls: 0 for no effect and ±100 for the full control effect.

Chain of Luciferin 4-monooxygenase (Photinus pyralis) (P08659 whole entry, looked up): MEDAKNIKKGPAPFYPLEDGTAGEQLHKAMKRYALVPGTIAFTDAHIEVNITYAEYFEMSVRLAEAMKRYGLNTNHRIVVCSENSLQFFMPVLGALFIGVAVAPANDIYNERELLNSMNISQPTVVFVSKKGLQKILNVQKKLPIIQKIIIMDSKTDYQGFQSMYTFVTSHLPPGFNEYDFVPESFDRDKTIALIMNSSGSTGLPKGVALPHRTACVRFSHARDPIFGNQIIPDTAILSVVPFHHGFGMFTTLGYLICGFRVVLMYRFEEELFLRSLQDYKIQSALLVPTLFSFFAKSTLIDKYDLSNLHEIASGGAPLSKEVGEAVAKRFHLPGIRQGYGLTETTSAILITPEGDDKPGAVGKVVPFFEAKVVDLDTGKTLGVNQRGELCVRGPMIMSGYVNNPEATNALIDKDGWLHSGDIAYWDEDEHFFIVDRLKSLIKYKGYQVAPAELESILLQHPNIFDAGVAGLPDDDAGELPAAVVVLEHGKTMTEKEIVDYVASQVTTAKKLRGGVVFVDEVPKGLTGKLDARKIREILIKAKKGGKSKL
Chain of Thyrotropin receptor (Homo sapiens) (P16473 whole entry, looked up): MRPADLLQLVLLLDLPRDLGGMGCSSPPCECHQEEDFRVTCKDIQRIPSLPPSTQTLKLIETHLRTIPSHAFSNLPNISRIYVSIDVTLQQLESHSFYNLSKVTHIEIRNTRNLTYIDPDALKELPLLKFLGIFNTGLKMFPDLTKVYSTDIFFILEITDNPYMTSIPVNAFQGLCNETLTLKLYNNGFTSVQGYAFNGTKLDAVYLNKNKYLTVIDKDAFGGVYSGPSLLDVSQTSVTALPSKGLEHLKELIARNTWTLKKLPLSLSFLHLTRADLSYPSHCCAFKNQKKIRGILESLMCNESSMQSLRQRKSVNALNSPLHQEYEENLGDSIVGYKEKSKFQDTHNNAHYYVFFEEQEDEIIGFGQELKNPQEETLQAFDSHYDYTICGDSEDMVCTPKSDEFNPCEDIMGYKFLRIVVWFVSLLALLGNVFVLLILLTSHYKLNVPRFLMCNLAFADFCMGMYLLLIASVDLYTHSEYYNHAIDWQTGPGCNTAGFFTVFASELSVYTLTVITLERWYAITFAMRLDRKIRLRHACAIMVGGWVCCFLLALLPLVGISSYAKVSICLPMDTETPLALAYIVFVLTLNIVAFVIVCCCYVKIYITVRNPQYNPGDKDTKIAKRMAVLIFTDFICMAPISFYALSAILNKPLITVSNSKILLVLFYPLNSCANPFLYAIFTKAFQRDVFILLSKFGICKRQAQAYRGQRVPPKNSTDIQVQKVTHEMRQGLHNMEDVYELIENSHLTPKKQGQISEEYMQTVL
Chain of Nuclear receptor subfamily 1 group I member 3 (Homo sapiens) (Q14994 whole entry, looked up): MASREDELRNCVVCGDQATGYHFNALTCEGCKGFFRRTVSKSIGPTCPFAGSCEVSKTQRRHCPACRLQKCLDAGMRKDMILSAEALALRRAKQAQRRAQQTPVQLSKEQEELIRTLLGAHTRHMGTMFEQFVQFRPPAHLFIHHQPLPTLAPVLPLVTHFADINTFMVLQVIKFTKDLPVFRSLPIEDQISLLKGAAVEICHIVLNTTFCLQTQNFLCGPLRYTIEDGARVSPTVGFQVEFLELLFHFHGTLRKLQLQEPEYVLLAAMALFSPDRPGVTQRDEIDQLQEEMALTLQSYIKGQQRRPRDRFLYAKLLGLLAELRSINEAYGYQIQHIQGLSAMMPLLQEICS

CC(CC=O)CC(C)(C)C (stereo not drawn)
inactive: Potency [1] | Potency [2] | outcome [3] | outcome [4] | Potency [5] | Potency [6] | outcome [7] | Potency [8] | Potency [9] | Potency [10] | outcome [11] | outcome [12] | Potency [13] | outcome [14] | Potency [15]

CN(C)[C@@H]1C(=O)C(C(=O)NCN2CCCC2)=C(O)[C@@]2(O)C(=O)C3=C(O)c4c(O)cccc4[C@@](C)(O)C3C[C@@H]12 (stereo partly drawn)
inactive: Potency [1] | Potency [2] | outcome [3] | outcome [4] | Potency [5] | Potency [6] | outcome [7] | Potency [8] | Potency [9] | outcome [11] | outcome [12] | Potency [13] | Potency [15]

CC(C)(C)OC(=O)c1cccc(N)c1
inactive: Potency [1] | outcome [3] | outcome [4] | Potency [5] | Potency [6] | outcome [7] | Potency [8] | Potency [9] | Potency [10] | outcome [11] | outcome [12] | Potency [13] | outcome [14] | Potency [15]
active: Potency [2] 57.9 µM

O=S(=O)(O)c1cccc(S(=O)(=O)O)c1
inactive: Potency [1] | Potency [2] | outcome [3] | outcome [4] | Potency [5] | Potency [6] | Potency [16] | Potency [17] | Potency [8] | Potency [9] | Potency [10] | outcome [11] | Potency [18] | outcome [19] | outcome [12] | Potency [13] | Potency [15]

CCCCc1ccc2c(n1)[C@@H](c1ccc(OC)cc1C[C@H](C)C(=O)O)[C@H](C(=O)O)[C@H]2c1ccc2c(c1)OCO2
inactive: Potency [1] | Potency [2] | outcome [3] | outcome [4] | Potency [5] | Potency [6] | Potency [8] | Potency [9] | Potency [10] | outcome [20] | outcome [11] | outcome [12] | Potency [13] | outcome [14] | Potency [15]

CCCCN1C=CN(C)C1
inactive: viability change, negative = cytotoxic [1] 0.161% [at 19 µM] | activity change, negative = inhibition [2] -0.0434% [at 23.6 µM] | viability change, negative = cytotoxic [3] 5.36% [at 19 µM] | activity change, negative = cytotoxicity [4] -1.55% [at 19 µM] | activity, negative = inhibition [5] 14.7% [at 19 µM] | activation [6] -0.414% [at 19 µM] | activation [17] 0.537% [at 19 µM] | activation [8] 2.47% [at 19 µM] | activity change, negative = cytotoxicity [9] -14.8% [at 15.8 µM] | activation (H2AX phosphorylation) [10] -0.0666% [at 31.6 µM] | activation [20] -0.256% [at 15.8 µM] | activity change, negative = cytotoxicity [11] -1.83% [at 31.6 µM] | activity, negative = inhibition [18] 18.5% [at 19 µM] | activity change, positive = activation [19] 9.96% [at 19 µM] | activity change, negative = cytotoxicity [12] 3.12% [at 15.8 µM] | activity change, negative = cytotoxic [13] 8.51% [at 15.8 µM] | cytotoxicity [14] -3.75% [at 15.8 µM] | activity change, negative = cytotoxic [15] -0.384% [at 15.8 µM]

C=CC(C)(CCC=C(C)C)OC(=O)CC (stereo not drawn)
inactive: Potency [1] | Potency [2] | outcome [3] | outcome [4] | Potency [5] | Potency [6] | Potency [8] | Potency [9] | outcome [20] | outcome [11] | outcome [12] | Potency [13] | outcome [14] | Potency [15]

CC(C)c1ccc2ncccc2c1
inactive: Potency [1] | outcome [3] | outcome [4] | Potency [5] | Potency [6] | Potency [16] | Potency [17] | Potency [9] | Potency [10] | outcome [11] | Potency [18] | outcome [19] | Potency [13] | outcome [14] | Potency [15]
active: Potency [2] 31.7 µM
